Experimental data published in PubChem BioAssay.
The source made the active and inactive calls.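 How the source made its calls, unless noted: active means mean z-score across replicates of 1.96 or higher in either the MELAS or the Rieske mutant cell line; inactive means the rest.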

Columns and labels:
[1] = sensitizers of A549 cells to miR-34 induction, primary screen, imaging, A549 dox-inducible miR-34, nuclei and caspase counts (AID 1347080;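 active means compounds whose cell count with miR-34 switched on is under 0.7 times the count with it off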); conditions: A549 miR-34 inducible, Hoechst nuclei count, 48 h
[2] = survival rescue of mitochondrial mutant cells in low glucose, primary screen, MELAS cybrids, Rieske KO mouse fibroblasts, CellTiter-Glo (AID 1508586);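 further: z relative to plate mean and SD of compound and empty wells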
[3] = stronger effect = lower value, cell number ratio, induced over uninduced
[4] = measured here: relative caspase fold change +Dox/-Dox
[5] = measured here: total cells with miR-34 induction, stronger effect = lower value
[6] = measured here: total cells without miR-34 induction
[7] = MELAS cybrid survival, CellTiter-Glo 48 h, stronger effect = higher value
[8] = Rieske KO mouse fibroblast survival, CellTiter-Glo 72 h
Further: test concentration not given here.

| Structure (SMILES) | fold change [1, 3] | fold change [1, 4] | cell count [1, 5] | cell count [1, 6] | z-score [2, 7] | z-score [2, 8] |
| --- | --- | --- | --- | --- | --- | --- |
| O=C1C(Cl)=C(N2CCOCC2)C(=O)N1c1ccc(Cl)c(Cl)c1 | 0.939 (inactive) | 0.753 | 7840 | 8360 | -0.367 (inactive) | -0.893 |
| CC1(C)CCC[C@@]2(C)[C@H]3CC(=O)O[C@]3(C)CC[C@@H]12 | 0.913 (inactive) | 0.659 | 9360 | 10200 | -0.354 (inactive) | 1.06 |
| O=C(C=Cc1ccc2ccccc2n1)c1ccncc1 | 0.681 (active) | 0.506 | 2580 | 3790 | 0.232 (inactive) | 1.5 |
| CC1OC(OC2C(Oc3cc(O)c4c(c3)OC(c3ccc(O)cc3)CC4=O)OC(CO)C(O)C2O)C(O)C(O)C1O (stereo not drawn) | 1 (inactive) | 0.741 | 8310 | 8300 | -0.421 (inactive) | -0.0851 |
| CCC(C)C(=O)OC1CC(O)C=C2C=CC(C)C(CCC(O)CC(O)CC(=O)O)[C@H]21 (stereo partly drawn) | 0.937 (inactive) | 0.958 | 7720 | 8230 | 0.0242 (inactive) | -0.0533 |
| O=C(CCCS)NC1CCN(C(=O)COc2ccc(Cl)cc2Cl)CC1 | 0.885 (inactive) | 0.313 | 7910 | 8940 | -0.37 (inactive) | 1.05 |
| CCC1C(=O)N(C)c2cnc(Nc3ccc(C(=O)NC4CCN(C)CC4)cc3OC)nc2N1C1CCCC1 (stereo not drawn) | 1.18 (inactive) | 0.761 | 1360 | 1150 | 1.18 (inactive) | -1.35 |
| CC1(C)S[C@@H]2C(NC(=O)Cc3ccccc3)C(=O)N2C1C(=O)O (stereo partly drawn) | 0.875 (inactive) | 0.906 | 7910 | 9040 | 0.0178 (inactive) | -0.226 |
| O=C(c1cccc(Cl)c1F)N1CCN(Cc2cccc(Nc3nccs3)n2)CC1 | 0.822 (inactive) | 4.5 | 2250 | 2740 | -0.421 (inactive) | -0.143 |
| O=NO | 0.914 (inactive) | 1.01 | 8730 | 9550 | -0.254 (inactive) | -0.15 |
| CCN(CC)CCN(Cc1ccc(-c2ccc(C(F)(F)F)cc2)cc1)C(=O)Cn1c(SCc2ccc(F)cc2)nc(=O)c2c1CCC2 | 0.577 (active) | 1.58 | 1110 | 1920 | -0.397 (inactive) | -1.15 |
| CC1(C)O[C@@H]2C[C@H]3[C@@H]4CCC5=CC(=O)C=C[C@]5(C)[C@@H]4C(O)C[C@]3(C)[C@@]2(C(=O)CO)O1 (stereo partly drawn) | 0.87 (inactive) | 1.16 | 5200 | 5970 | -0.511 (inactive) | -0.393 |
| CC1(C)O[C@@H]2C[C@H]3[C@@H]4C[C@@H](F)C5=CC(=O)C=C[C@]5(C)[C@]4(F)C(O)C[C@]3(C)[C@@]2(C(=O)CO)O1 (stereo partly drawn) | 0.861 (inactive) | 0.94 | 5980 | 6950 | -0.367 (inactive) | -0.28 |
| CCOC(=O)C(CCc1ccccc1)NC(C)C(=O)N1Cc2ccccc2CC1C(=O)O (stereo not drawn) | 0.963 (inactive) | 1.71 | 8090 | 8400 | 0.0216 (inactive) | -0.419 |
| Nc1nc(CC(=O)Nc2ccc(CCNCC(O)c3ccccc3)cc2)cs1 (stereo not drawn) | 0.898 (inactive) | 1.03 | 8660 | 9650 | -0.0817 (inactive) | -0.148 |
| C#C[C@@]1(O)CC[C@H]2[C@@H]3CCc4cc(OC)ccc4[C@@H]3CC[C@@]21C | 0.921 (inactive) | 0.824 | 7730 | 8400 | -0.343 (inactive) | 0.814 |
| CC(Cc1cc2c(c(C(N)=O)c1)N(CCCO)CC2)NCCOc1ccccc1OCC(F)(F)F (stereo not drawn) | 0.869 (inactive) | 0.814 | 6950 | 8000 | -0.42 (inactive) | -0.511 |
| Nc1nc(Cl)nc2c1ncn2C1OC(CO)C(O)C1F (stereo not drawn) | 1.03 (inactive) | 0.719 | 1700 | 1650 | 0.651 (inactive) | -0.114 |
| COC1C=CO[C@@]2(C)Oc3c(C)c(O)c4c(O)c(c(C=NN5CCN(C)CC5)c(O)c4c3C2=O)NC(=O)C(C)=CC=CC(C)C(O)C(C)C(O)C(C)C(OC(C)=O)C1C (stereo partly drawn) | 0.973 (inactive) | 0.46 | 7970 | 8200 | -0.298 (inactive) | 0.515 |
| CCC(=O)O[C@@]1(C(=O)CCl)C(C)C[C@H]2[C@@H]3CC(F)C4=CC(=O)C=C[C@]4(C)[C@]3(F)C(O)C[C@@]21C (stereo partly drawn) | 0.853 (inactive) | 0.626 | 4930 | 5780 | -0.347 (inactive) | -0.183 |
| O=C(C=Cn1cnc(-c2cc(C(F)(F)F)cc(C(F)(F)F)c2)n1)NNc1cnccn1 | 1.07 (inactive) | 0.543 | 2320 | 2170 | -0.213 (inactive) | -7.28 |
| COc1ccc(CC(NC(=O)C(C)NC(=O)CN2CCOCC2)C(=O)NC(Cc2ccccc2)C(=O)[C@]2(C)CO2)cc1 (stereo partly drawn) | 1.43 (inactive) | 1 | 990 | 690 | -0.544 (inactive) | -7.62 |
| CCOC(=O)C(N)Cc1ccc(-c2cc(OC(c3ccc(Cl)cc3-n3ccc(C)n3)C(F)(F)F)nc(N)n2)cc1 (stereo not drawn) | 0.982 (inactive) | 0.783 | 8120 | 8260 | 0.073 (inactive) | 0.184 |
